Source: PubChem BioAssay (several laboratories)
In the library only some 7.2% were active in any assay of this set; here they are far more common.
ALR H2O2 inh = inhibitors of human sulfhydryl oxidase ALR. purified ALR, DTT oxidation, H2O2 HRP-luminol luminescence. inhibition, % (concentration not given with the values). P55789. 290,000 tested, 3.8% active. AID 485317;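 active = mean replicate inhibition above about 79%, with every replicate also reaching it, limit read from the data; inconclusive = only one of the two criteria met; inactive = mean below limit and not every replicate reaching it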
Target sequence (P55789 whole entry, looked up): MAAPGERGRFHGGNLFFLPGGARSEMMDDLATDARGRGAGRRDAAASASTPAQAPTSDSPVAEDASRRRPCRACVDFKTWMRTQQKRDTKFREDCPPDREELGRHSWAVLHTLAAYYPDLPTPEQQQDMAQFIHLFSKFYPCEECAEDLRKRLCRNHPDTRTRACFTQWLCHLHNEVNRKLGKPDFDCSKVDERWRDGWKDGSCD
Efflux pump mplx = antifungal efflux pump inhibition, Nile Red retention; 330,000 tested, 0.44% active; S. cerevisiae Candida pump triplex; inhibition, % at 10 µM; AID 485275;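 active = plate passing quality check with inhibition over a set limit, or well fluorescence over plate mean plus 4 SD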;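 note: Nile Red retained in pooled yeast measured as flow cytometry median fluorescence; higher means more Nile Red kept so more efflux inhibition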
Mot1-301 SUMO = SUMOylation pathway inhibition by Mot1-301 growth rescue; S. cerevisiae Mot1-301 growth rescue, ATP luminescence, 38.5C; percent above DMSO median, 100 means doubled; growth rescue, % at 18.8 µM; 320,000 tested, 1% active; AID 2716;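 active = every valid replicate shows activation above 250% relative to neutral control wells; inactive = the rest, any valid replicate at or below 250%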
VLA-4 inh = inhibition in a human VLA-4 binding assay. P13612. 330,000 tested, 0.2% active. inhibition, % (about 7 µM as worked out from the volumes in the protocol). VLA-4 expressing cells, ligand binding flow cytometry; in the data active = inhibition above about 50%
A1 inh = inhibitors of the anti-apoptotic protein A1, read as caspase activation | 330,000 tested, 0.066% active | MEF A1-2A-BIM cells, Caspase-Glo 3/7 luminescence, 3 h; percent of clofoctol response, vehicle zero | caspase activation, % (concentration not given with the values) | AID 2462;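 active = over half of replicate activation scores above 10%, or exactly half above 10 with the replicate mean above 10; inconclusive = replicate mean below 10 yet half the replicates above 10; inactive = over half of replicates below 10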
AHR act = activates the human aryl hydrocarbon receptor; AHR-responsive luciferase reporter cells, luminescence; activation, % at 5 µM; 320,000 tested, 2.5% active; AID 2796; in the data active = activation above about 47%
Large screens that a line does not name were inactive.

Cc1cccc(N2CCN(C(=O)c3cn4ccccc4n3)CC2C)c1 (centres undefined)	ALR H2O2 inh 83.0
COc1ccc(/C=N/NC(=O)c2ccncc2)cc1Cn1nc([N+](=O)[O-])c(Br)c1C	none
O=C1CSC(c2ccccn2)N1c1cccc(Cl)c1 (centres undefined)	ALR H2O2 inh 99.2
COCCNC(=O)NC12CC3(C)CC(C)(CC(C)(C3)C1)C2	none
O=C(NC1CCCCC1)C(=S)N1CCOCC1	none
S=C(NCc1ccco1)Nc1ccc(Oc2ccccc2)cc1	ALR H2O2 inh inconclusive
CCOc1ccc(C(c2c(O)nc(SC)n(C)c2=O)c2c(O)nc(SC)n(C)c2=O)cc1	ALR H2O2 inh 97.7 (no result: Mot1-301 SUMO)
COc1cc(CC(=O)Nc2cc(S(C)(=O)=O)ccc2Cl)cc(OC)c1OC	none
Cc1ccc(Cl)c2sc(NC(=O)C3=COCCO3)nc12	AHR act 58
O=C(CSc1nc2ccccc2c(=O)n1Cc1ccccc1)Nc1ccc(Br)cc1C(=O)O	ALR H2O2 inh 97.3
CC(=O)Nc1sc2c(c1-c1nc3ccccc3s1)CN(C(C)C)CC2	AHR act 73.7
COc1cc(CCC(=O)N2CCN(c3ccccc3)CC2)cc(OC)c1OC	none
CN(C)c1ccc(C(=O)c2ccc(N(C)C)c(N)c2)cc1N	ALR H2O2 inh 95
COc1ccc(-c2ccc(CCC(=O)O)n2NC(=O)c2ccc(O)cc2)cc1	ALR H2O2 inh 98
Cc1ccc(S(=O)(=O)c2nc(NN(C)C)sc2Cl)cc1	ALR H2O2 inh 97
CC(=O)Nc1ccc(S(=O)(=O)N2CCN=C2SCc2ccc([N+](=O)[O-])cc2)cc1	ALR H2O2 inh 99
Cc1nn(-c2ccccc2)c2sc(-c3n[nH]c(=S)o3)cc12	ALR H2O2 inh 98
Cc1ccc(NC(=O)c2sc3ccccc3c2Cl)nc1	none
CC(CN(C)Cc1nc(Cc2cccc(C(F)(F)F)c2)no1)CN1CCCC1 (centres undefined)	none
CC(=O)C1=C(O)C(=O)N(c2ccc(Br)cc2)C1c1ccc(Br)cc1 (centres undefined)	AHR act 49.4
OC(COCc1cccs1)CN1CCN(c2cccc(Cl)c2)CC1 (centres undefined)	ALR H2O2 inh 91.4
O=C(Cn1nc(-c2ccc(Cl)cc2)ccc1=O)NCc1ccc2c(c1)OCO2	AHR act 53.9 (no result: ALR H2O2 inh)
COc1ccc2c(n1)Sc1nc3ccccc3nc1N2	AHR act 64.5
COCCC(=O)Nc1ccc2c(c1)CN(C(=O)CCSC)CC2	none
Cc1cc(C(=O)Nc2sc(C)c(C)c2C#N)c(C)o1	AHR act 76.4
O=C1CCN(Cc2ccc([N+](=O)[O-])cc2)CCN1CCO	none
Cc1ccc(C2C(C#N)=C(N)Oc3n[nH]c(-c4cccs4)c32)cc1 (centres undefined)	none
CCN(CC)c1ccc(S(=O)(=O)N2CCOCC2)cc1NC(=O)CSc1nnc(N)s1	none
CC(C)NC(=O)CN(Cc1ccc2c(c1)OCO2)C(=O)CCC(=O)Nc1ccccn1	none (no result: ALR H2O2 inh)
O=C(NCC(=O)N1CCN(c2ccccc2O)CC1)c1ccc(Br)o1	ALR H2O2 inh 99
O=C(O)c1ccc(C=NNC(=O)c2ccccc2NS(=O)(=O)c2cccs2)cc1	none
CC(=O)Nc1ccc(NCc2ccc(C)s2)cc1	ALR H2O2 inh 96
Cc1ccc(S(=O)(=O)Oc2ccc(/C=C3/C(=N)N4C(=NC3=O)SN=C4S(C)(=O)=O)cc2)cc1	ALR H2O2 inh 98
O=C(O)Cc1ccc(OCc2ccc(Cl)nc2)cc1	none
O=C1CC(N2CCCc3ccccc32)C(=O)N1c1ccccc1 (centres undefined)	none
COc1ccc(NC(=O)CSc2nnc(C)n2N)cc1S(=O)(=O)N1CCCCC1	none (no result: ALR H2O2 inh)
CC(C)(C)n1nnnc1C(c1cccs1)N(Cc1ccccc1)Cc1cccnc1 (centres undefined)	none
O=C(CCCc1c[nH]c2ccccc12)NCC1COc2ccccc2O1 (centres undefined)	ALR H2O2 inh 97.5
O=C(CCc1ccc(CCC(=O)c2cccs2)s1)c1cccs1	ALR H2O2 inh 92.4
Cc1cnc(C(=O)OCC(=O)Nc2cc(-c3cc(C)c(C)cc3C)nn2-c2ccccc2)cn1	AHR act 59.9
COc1cc(NC(=O)Cn2nc(C(F)(F)F)c(Br)c2C)cc([N+](=O)[O-])c1	none
